Data reported in PubChem BioAssay (Tox21).
Results filed as inconclusive are left out. Where a call stands in place of a potency, no number is given. A number with no mark means an inactive call. Calls of active or inactive are those of the source. Calls come from the whole dose curve; as a rule, active = well fitted cell-killing curve with a large enough effect in the repeat runs; inconclusive = weak or mixed curves, or effect the other way; inactive = no such curve, though single readings can be large or run the other way.

Test: qHTS assay to identify small molecule antagonists of the glucocorticoid receptor (GR) signaling pathway - cell viability counter screen (AID 720693); note: nearly all actives have a fitted effect of over 55% in size
Settings: GR-bla HeLa viability, CellTiter-Glo luminescence, 18 h, with 5 nM dexamethasone present; series mostly up to 58.5 µM; viability change, negative = cytotoxic: at the top concentration
Source text: National Center for Advancing Translational Sciences [NCATS]
NIH Chemical Genomics Center [NCGC]
U.S. Environmental Protection Agency [EPA]
National Institutes of Environmental Health Sciences [NIEHS]
National Toxicology Program [NTP]
U.S. Food and Drug Administration [FDA]
The Glucocorticoid receptor (GR) is one of the members of the nuclear receptor family of ligand-dependent transcription factors. GR plays a critical role in carbohydrate, protein and lipid metabolisms and programmed cell death. CellSensor GR-bla HeLa cell line (Invitrogen) contains a beta-lactamase reporter gene under the control of the glucocorticoid response element stably integrated into HeLa cells, a cervical cancer cell line that expresses glucocorticoid receptor. The activation of the reporter gene under culture conditions can be detected by fluorescence intensity. This cell line has been used to screen the Tox21 10K compound library and to identify the compounds that inhibit the GR signaling. The cytotoxicity of the Tox21 compound library against the GR-bla HeLa cell line was tested in parallel by measuring the cell viability using CellTiter-Glo assay in the same wells.
Tox21 Assay Protocol Summary:
The GR-bla HeLa cells were dispensed at 1500 cells/5 ul/well in 1536-well black wall/clear bottom plates using a Multidrop Combi (ThermoFisher Scientific, Waltham, MA) dispenser. After the assay plates were incubated at a 37 C/5% CO2 incubator for 4 hours, 23 nL of compounds dissolved in DMSO, positive controls or DMSO only was transferred to the assay plate by a pintool station (Kalypsys, San Diego, CA), followed by addition of 1 uL of dexamethasone (5 nM, final concentration in the well). The plates were incubated at 37 C for 18 hours. After 1 uL of LiveBLAzerTM B/G FRET substrate was added using a Flying Reagent Dispenser (Aurora Discovery, San Diego, CA), the plates were incubated at room temperature (RT) for 2 hours, and fluorescence intensity was measured by an Envision plate reader (PerkinElmer, Shelton, CT). After measurement of bla assay, 3 ul CellTiter-Glo (Promega, Madison, WI) was added to measure the cytotoxicity and the plates were then incubated at RT for 30 min. The luminescence was measured using a ViewLux (Perkin Elmer) plate reader.
Potency is the fitted concentration of half-maximal effect.

SMILES | Potency | viability change, negative = cytotoxic [%]
O=C(O)CCCCCCCCCCCC(=O)O | inactive | –
COCCOCCOCCO | inactive | –
Cc1ccc(/C(=C\CN2CCCC2)c2ccccn2)cc1 | inactive | –
NCCS(=O)(=O)O | inactive | –
Clc1ccc(Sc2cc(Cl)c(Cl)cc2Cl)cc1 | inactive | –
CC(C)=CCO | inactive | –
Nc1cc(Cl)c(N)c(Cl)c1 | inactive | –
C[C@]12CC[C@@H]3c4ccc(O)cc4CC[C@H]3[C@@H]1CC[C@H]2O | 17.4 µM (active) | –
Cc1ccc(C)c(O)c1 | inactive | –
CC(=O)Nc1ccc2c(c1)Cc1cc(NC(C)=O)ccc1-2 | inactive | –
NC[C@H](O)c1ccc(O)c(O)c1 | inactive | –
COC(=O)CC(=O)OC | inactive | –
CC(=O)OC(C)C | inactive | –
CCC(=O)O[C@H]1[C@H](O[C@@H]2[C@@H](C)[C@H](O[C@H]3C[C@@](C)(OC)[C@@H](O)[C@H](C)O3)[C@@H](C)C(=O)O[C@H](CC)[C@@](C)(O)[C@H](O)[C@@H](C)C(=O)[C@H](C)C[C@@]2(C)O)O[C@H](C)C[C@@H]1N(C)C | – | -13.4
Cc1ccc(S(=O)(=O)NCl)cc1 | inactive | –
CC(C)[C@@H]1CC[C@@H](C)CC1=O | inactive | –
CN(C)/N=N/c1nc[nH]c1C(N)=O | inactive | –
CC/C=C\C/C=C\C/C=C\CCCCCCCC(=O)O | inactive | –
COC(=O)C(C)Oc1ccc(Oc2ncc(C(F)(F)F)cc2Cl)cc1 (stereo not given) | inactive | –
O=C1OC2(c3ccccc31)c1cc(I)c(O)c(I)c1Oc1c2cc(I)c(O)c1I | inactive | –

SMILES | Potency | viability change, negative = cytotoxic [%]
CC(=O)[C@H]1CC[C@H]2[C@@H]3CC=C4C[C@@H](O)CC[C@]4(C)[C@H]3CC[C@]12C | inactive | –
c1ccc2c(c1)[nH]c1ccccc12 | inactive | –
CCCCCC1C(=O)CCC1CC(=O)OC (stereo not given) | inactive | –
O=C(O)c1cc(=O)[nH]c(=O)[nH]1 | inactive | –
CNC[C@H](O)c1ccc(O)c(O)c1 | inactive | –
OC[C@@H](O)[C@@H](O[C@@H]1O[C@H](CO)[C@H](O)[C@H](O)[C@H]1O)[C@H](O)[C@@H](O)CO | inactive | –
CC1(C)C(C=C(Cl)Cl)C1C(=O)OCc1cccc(Oc2ccccc2)c1 (stereo not given) | inactive | –
CC1(C)O[C@@H]2C[C@H]3[C@@H]4C[C@H](F)C5=CC(=O)C=C[C@]5(C)[C@@]4(F)[C@@H](O)C[C@]3(C)[C@]2(C(=O)CO)O1 | inactive | –
CC1(C)NC(=O)N(c2ccc([N+](=O)[O-])c(C(F)(F)F)c2)C1=O | – | -0.169
Brc1nc2ccccc2s1 | inactive | –
COc1ccc2nc(N)sc2c1 | inactive | –
C[C@]12C=CC(=O)C=C1CC[C@H]1[C@@H]3C[C@@H](O)[C@](O)(C(=O)CO)[C@@]3(C)C[C@H](O)[C@@]12F | inactive | –
CC(C)(Oc1ccc(Cl)cc1)C(=O)O | inactive | –
FC(F)(F)C(Cl)Br (stereo not given) | inactive | –
Cc1ccc(C(C)(C)C)c(O)c1 | inactive | –
IC(I)I | inactive | –
C=C[C@@]1(C)CC(=O)[C@]2(O)[C@@]3(C)[C@@H](O)CCC(C)(C)[C@@H]3[C@H](O)[C@H](OC(C)=O)[C@@]2(C)O1 | inactive | –
Cc1ccc2c(c1)C(=O)OC2=O | inactive | –
CCCCCCCCCCC(CO)CCCCCCCC (stereo not given) | inactive | –
O=C(O)COCCN1CCN(C(c2ccccc2)c2ccc(Cl)cc2)CC1 (stereo not given) | inactive | –
